{
  "source": "ChEMBL document CHEMBL3988442",
  "about": "“University of Dundee, Small-Polar-MMV Screening Library” (2021)",
  "key": {"[1]": {"biological_target": "T1, Aspartate--tRNA(Asp/Asn) ligase (Mycobacterium tuberculosis (strain ATCC 25618 / H37Rv)) (UniProt P9WFW3)", "T1 sequence (whole entry)": "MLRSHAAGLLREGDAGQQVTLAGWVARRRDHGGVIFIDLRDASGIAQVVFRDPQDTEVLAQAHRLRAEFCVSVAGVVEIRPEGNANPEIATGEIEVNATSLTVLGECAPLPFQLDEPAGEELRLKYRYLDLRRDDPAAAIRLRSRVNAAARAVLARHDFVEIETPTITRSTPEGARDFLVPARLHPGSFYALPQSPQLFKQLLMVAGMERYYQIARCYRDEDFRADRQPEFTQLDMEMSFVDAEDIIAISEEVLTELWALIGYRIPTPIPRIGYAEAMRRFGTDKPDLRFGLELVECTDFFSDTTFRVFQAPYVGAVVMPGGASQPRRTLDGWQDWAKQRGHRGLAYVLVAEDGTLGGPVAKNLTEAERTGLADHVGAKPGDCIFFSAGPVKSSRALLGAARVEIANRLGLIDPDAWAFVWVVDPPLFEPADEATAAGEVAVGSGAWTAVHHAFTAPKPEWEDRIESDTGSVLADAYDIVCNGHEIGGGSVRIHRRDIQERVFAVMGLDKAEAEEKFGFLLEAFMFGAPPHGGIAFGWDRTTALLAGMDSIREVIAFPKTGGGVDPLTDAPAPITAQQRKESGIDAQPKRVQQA", "assay": "Assay for Asp RNA synthetase-1 from Mycobacterium tuberculosis", "format": "functional", "set-up": "scale not given: direction of the effect not stated beside the values", "conditions": "30 µM"}, "[2]": {"biological_target": "Shiga toxin 2 (Escherichia coli O157:H7) (UniProt P09385+P09386)", "assay": "E. coli 0.157:H7 Shiga Toxin SOP - stx2 screening assay", "format": "functional", "set-up": "scale not given: direction of the effect not stated beside the values", "conditions": "30 µM"}},
  "data": [
    {"smiles": "Cn1cccc1-c1cc(C(=O)N2CC(c3cccnc3)C2)[nH]n1", "values": [
      {"measurement": "Percent Effect", "setting": "[1]", "value": -0.915, "unit": "%"},
      {"measurement": "Percent Effect", "setting": "[2]", "value": -50.6, "unit": "%"}
    ]},
    {"smiles": "c1csc(-c2noc(CCCN3CCCC3Cn3cccn3)n2)c1", "note": "(configuration not stated)", "values": [
      {"measurement": "Percent Effect", "setting": "[1]", "value": -1.67, "unit": "%"},
      {"measurement": "Percent Effect", "setting": "[2]", "value": 15.3, "unit": "%"}
    ]},
    {"smiles": "CS(=O)(=O)NC[C@H]1OC[C@@H]2CCN(Cc3ccc(F)cc3)C[C@@H]21", "values": [
      {"measurement": "Percent Effect", "setting": "[1]", "value": 0.903, "unit": "%"},
      {"measurement": "Percent Effect", "setting": "[2]", "value": -21.2, "unit": "%"}
    ]},
    {"smiles": "O=C(Cc1ccccn1)N1C[C@@H]2CC[C@H](C1)N(Cc1ccccc1)C2=O", "values": [
      {"measurement": "Percent Effect", "setting": "[1]", "value": -1.24, "unit": "%"},
      {"measurement": "Percent Effect", "setting": "[2]", "value": -4.09, "unit": "%"}
    ]},
    {"smiles": "Cc1ccccc1-c1noc(CN2CCn3c(nnc3C3CC3)C2)n1", "values": [
      {"measurement": "Percent Effect", "setting": "[1]", "value": -0.7, "unit": "%"},
      {"measurement": "Percent Effect", "setting": "[2]", "value": -48.8, "unit": "%"}
    ]},
    {"smiles": "CC1CCc2nc(O)c(C(=O)NCCN(C)C)cc2C1", "note": "(configuration not stated)", "values": [
      {"measurement": "Percent Effect", "setting": "[1]", "value": -0.552, "unit": "%"},
      {"measurement": "Percent Effect", "setting": "[2]", "value": -8.38, "unit": "%"}
    ]},
    {"smiles": "Cc1cc(NC(=O)NCc2ccccc2OC(F)F)n(C)n1", "values": [
      {"measurement": "Percent Effect", "setting": "[1]", "value": -5.2, "unit": "%"},
      {"measurement": "Percent Effect", "setting": "[2]", "value": -10.5, "unit": "%"}
    ]},
    {"smiles": "CC(C)N(Cc1cccc(F)c1)Cc1nc2c(cnn2C)c(=O)[nH]1", "values": [
      {"measurement": "Percent Effect", "setting": "[1]", "value": -5.3, "unit": "%"},
      {"measurement": "Percent Effect", "setting": "[2]", "value": -0.112, "unit": "%"}
    ]},
    {"smiles": "COC(=O)C1CCN(C(=O)CN2CCN(c3cccc(C)c3)CC2)CC1", "values": [
      {"measurement": "Percent Effect", "setting": "[1]", "value": -0.137, "unit": "%"},
      {"measurement": "Percent Effect", "setting": "[2]", "value": -48.5, "unit": "%"}
    ]},
    {"smiles": "CCc1nc(CN2CCCN(C(=O)CCc3ccco3)CC2)cs1", "values": [
      {"measurement": "Percent Effect", "setting": "[1]", "value": -4.26, "unit": "%"},
      {"measurement": "Percent Effect", "setting": "[2]", "value": -71.2, "unit": "%"}
    ]},
    {"smiles": "Cc1cccc(CCC(=O)N2CCCC(c3cc(C(N)=O)[nH]n3)C2)c1", "note": "(configuration not stated)", "values": [
      {"measurement": "Percent Effect", "setting": "[1]", "value": -0.161, "unit": "%"},
      {"measurement": "Percent Effect", "setting": "[2]", "value": -10.2, "unit": "%"}
    ]},
    {"smiles": "CC(=O)N(C)CC(=O)Nc1cccc(N2CCN(CC3CC3)CC2)c1", "values": [
      {"measurement": "Percent Effect", "setting": "[1]", "value": 7.12, "unit": "%"},
      {"measurement": "Percent Effect", "setting": "[2]", "value": -14.8, "unit": "%"}
    ]},
    {"smiles": "COCCNC(=O)C1(c2ccccc2C)CCOCC1", "values": [
      {"measurement": "Percent Effect", "setting": "[1]", "value": -1.82, "unit": "%"},
      {"measurement": "Percent Effect", "setting": "[2]", "value": 19.2, "unit": "%"}
    ]},
    {"smiles": "Cc1cc(=O)n(CC(=O)Nc2ccc(C(N)=O)cc2)nc1C", "values": [
      {"measurement": "Percent Effect", "setting": "[1]", "value": -0.0781, "unit": "%"},
      {"measurement": "Percent Effect", "setting": "[2]", "value": -33, "unit": "%"}
    ]},
    {"smiles": "COc1ccc(C2OC(COc3ccccc3Br)=NN2C(C)=O)cc1", "note": "(configuration not stated)", "values": [
      {"measurement": "Percent Effect", "setting": "[1]", "value": 0.568, "unit": "%"},
      {"measurement": "Percent Effect", "setting": "[2]", "value": -36.2, "unit": "%"}
    ]},
    {"smiles": "O=C(CCC1CCCC1)NCCn1nc(C2CCNC2)c2nccnc21", "note": "(configuration not stated)", "values": [
      {"measurement": "Percent Effect", "setting": "[1]", "value": 1.74, "unit": "%"},
      {"measurement": "Percent Effect", "setting": "[2]", "value": -35.4, "unit": "%"}
    ]}
  ]
}
